Compound activity from PubChem BioAssay.
CYP2C19 inh – human CYP2C19 inhibition. P33261. CYP2C19 Supersomes, luciferin-H EGE luminescence, 30 min. inhibition, % at 5 µM. 21% of 96,000 active;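 active means CYP2C19 inhibition above a set limit at 5 µM in the primary screen, cut at about 50% in these data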;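 further: plate controls were negative control wells for no effect and 2.5 mM tranylcypromine positive control for full effect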
PLAP activator – human PLAP activation. P05187. purified PLAP enzyme, luminescent substrate read-out; stronger effect = higher value. activation fold at 20 µM. 1.2% of 96,000 active. AID 696; in the data active means activation fold above about 2
CYP2C9 inhib – inhibitors of human CYP2C9 | P11712 | CYP2C9 Supersomes, luciferin-H conversion, luminescence | inhibition, % at 5 µM | 20% of 96,000 active | AID 777;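 active means blocking of liver enzyme CYP2C9 beyond about 50% at 5 µM, limit read from the data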
Target sequence (P11712 whole entry, looked up): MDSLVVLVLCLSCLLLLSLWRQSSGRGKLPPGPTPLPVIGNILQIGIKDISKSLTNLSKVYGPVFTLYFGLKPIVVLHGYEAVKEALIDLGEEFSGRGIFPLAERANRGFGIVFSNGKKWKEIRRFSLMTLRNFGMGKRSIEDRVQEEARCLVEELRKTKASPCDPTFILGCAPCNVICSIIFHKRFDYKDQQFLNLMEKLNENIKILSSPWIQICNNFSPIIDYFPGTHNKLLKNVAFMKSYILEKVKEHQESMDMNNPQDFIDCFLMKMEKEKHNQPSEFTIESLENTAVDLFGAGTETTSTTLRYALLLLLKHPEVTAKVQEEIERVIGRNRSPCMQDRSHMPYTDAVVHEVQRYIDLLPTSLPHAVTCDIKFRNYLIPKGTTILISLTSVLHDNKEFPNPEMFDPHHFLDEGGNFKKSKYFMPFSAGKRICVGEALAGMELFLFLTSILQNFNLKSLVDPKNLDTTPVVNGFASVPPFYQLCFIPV
CYP2C19 act – increases human CYP2C19 enzyme activity | recombinant CYP2C19, luciferin-H EGE luminescence; stronger effect = higher value; 0 = fully inhibited enzyme, 1 = untreated enzyme | activation factor at 5 µM | 96,000 tested, under 10 active | AID 1025;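 active means activation factor of at least 2 at 5 µM in the primary screen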;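 further: 0 = wells with 2.5 mM tranylcypromine and 1 = vehicle-only wells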
CYP2C9 activ – increases human cytochrome P450 2C9 activity. recombinant CYP2C9, luciferin-H conversion, luminescence; stronger effect = higher value; factor 1 = untreated enzyme, 0 = blocked. P11712. activation factor at 5 µM. 1.4% of 96,000 active;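 active means activation factor of 2 or more for CYP2C9 at a 5 µM dose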;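 further: 0 = sulfaphenazole-blocked wells and 1 = vehicle-only wells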
* = called active by the depositor. This is a sample that favours compounds with a hit; in the whole collection about 31% have one here.

SMILES | CYP2C19 inh | PLAP activator | CYP2C9 inhib | CYP2C19 act | CYP2C9 activ
Cc1c(C(=O)Nc2ccc(C(=O)O)cc2)cnn1C | -6 | 1 | 0 | 1.1 | 1
Cc1nn(CC(O)c2ccccc2)c(C)c1Br (stereo not given) | 42 | 0.8 | -2 | 0.6 | 1
CC1=CC(C)(C)N(S(=O)(=O)c2ccc(C)cc2)c2cc(C)ccc21 | 43 | 0.8 | 43 | 0.6 | 0.6
O=C(O)CCCC(=O)NCc1ccccn1 | 1 | 0.9 | 2 | 1 | 1
CCCCN(Cc1ccccc1)S(=O)(=O)c1ccc2[nH]c(=O)oc2c1 | 76* | 1.1 | 16 | 0.2 | 0.8
CCOc1ccc(C(=S)NC2CCCCC2)cc1OC | 13 | 1 | 0 | 0.9 | 1
O=C(Nc1cccc(F)c1)c1ccc2c(c1)OCO2 | 94* | 0.8 | 50* | 0.1 | 0.5
COc1ccccc1OCCCn1c(C)c(C#N)c2ccccc21 | 29 | 1.4 | 78* | 0.7 | 0.2
CCN=C(N/N=C/c1ccc([N+](=O)[O-])cc1)SC | 43 | 0.7 | 27 | 0.6 | 0.7
O=C(COc1ccc(S(=O)(=O)N2CCCC2)cc1Cl)NC1CC1 | 1 | 1.2 | 5 | 1 | 1
Cc1ccc(S(=O)(=O)NC2=NCN(CCOC(=O)c3ccc([N+](=O)[O-])cc3)CN2)cc1 | -18 | 1 | -3 | 1.2 | 1
CC(Oc1ccccc1Cl)C(=O)N(Cc1ccco1)C1CCS(=O)(=O)C1 (stereo not given) | 33 | 0.9 | -12 | 0.7 | 1.1
CCCCNc1ncnc2c1cnn2-c1ccc(Cl)cc1 | 28 | 1.2 | 70* | 0.7 | 0.3
Cc1ccc(NC(=O)CC2S/C(=N/c3nccs3)N(C)C2=O)c(C)c1 (stereo not given) | 96* | 0.9 | 98* | 0 | 0
CCN1CCN(c2ccc(NC(=O)c3cccc4ncccc34)cc2)CC1 | 7 | 1.6 | 3 | 0.9 | 1
COCCn1c(SCc2cccnc2)nnc1-c1ccco1 | 14 | 1.8 | 16 | 0.9 | 0.8
CCOC(=O)c1ccc(NC(=O)CSc2nnc(COc3ccccc3)n2C)cc1 | 14 | 1 | 2 | 0.9 | 1
O=C(NNc1cccc(Cl)n1)Nc1cccc(Cl)c1 | 72* | 0.8 | 17 | 0.3 | 0.8
COc1ccc(Cl)cc1Nc1nc(-c2sc(NC(=O)c3ccccc3)nc2C)cs1 | 37 | 1.1 | 68* | 0.6 | 0.3
CCn1c(SCc2cccc(C)c2)nnc1-c1ccc(C)cc1 | 86* | 0.9 | 10 | 0.1 | 0.9
NC(=O)CCc1c[nH]c2ccccc12 | 6 | 1 | -24 | 0.9 | 1.2
CC1=CC(C)(C)Nc2cc(C)c(C)cc21 | 92* | 1 | 19 | 0.1 | 0.8
CN(C)c1ccc(C(=O)OCc2ccccc2)cc1 | 50 | 1 | 3 | 0.5 | 1
CC(=O)c1ccc(NS(=O)(=O)c2ccc(C)cc2)cc1 | 80* | 1.1 | 80* | 0.2 | 0.2
O=C(CSc1nnc(C2COc3ccccc3O2)o1)NC1CCCCC1 (stereo not given) | 50* | 1.1 | 58* | 0.5 | 0.4
SMILES | CYP2C19 inh | PLAP activator | CYP2C9 inhib | CYP2C19 act | CYP2C9 activ
O=C(c1ccccc1)N1CCN2C(=O)c3ccccc3C12c1ccc(Cl)cc1 (stereo not given) | 63* | 1.4 | 31 | 0.4 | 0.7
O=C(Cn1nnc(-c2cccc(C(F)(F)F)c2)n1)NC1CCCC1 | 2 | 1.4 | -149 | 1 | 2.5*
COCCNC(=O)CN(C(=O)CCC(=O)Nc1cc(C)on1)c1ccccc1C | 10 | 1 | 25 | 0.9 | 0.8
CSc1n[nH]c(NCc2cccs2)n1 | -9 | 0.9 | -8 | 1.1 | 1.1
COC(=O)c1ccc(-c2ccco2)n1Cc1cc(C)ccc1C | -13 | 0.8 | 7 | 1.1 | 0.9
Cc1ccc(S(=O)(=O)N(C)Cc2ccc(-c3nnc4n3CCC4)cc2)cc1 | 88* | 1.7 | 41 | 0.1 | 0.6
N#CCSc1nnc(Cc2cccs2)n1C1CCCCC1 | 6 | 0.9 | 20 | 0.9 | 0.8
O=C(CCCSc1nc2ccccc2[nH]1)NCc1ccco1 | 17 | 0.9 | -102 | 0.8 | 2*
COc1ccccc1NC(=O)N(c1c(N)n(Cc2ccccc2)c(=O)[nH]c1=O)C1CCCC1 | 7 | 1.1 | -6 | 0.9 | 1.1
COc1ccccc1C1CC(c2ccc(C)cc2)Nc2ncnn21 (stereo not given) | 88* | 0.9 | 31 | 0.1 | 0.7
CCC(=O)OC1CSc2nc3ccccc3n2C1 (stereo not given) | 40 | 0.9 | 17 | 0.6 | 0.8
CC(=O)NC1CSCC1OC(C)=O (stereo not given) | -10 | 0.8 | -20 | 1.1 | 1.2
COc1ccc(CCC(=O)NCCc2cn3c(C)csc3n2)cc1 | 53* | 1.6 | 2 | 0.5 | 1
CCOC(=O)c1cccc(NC(=O)C2CCCN2S(=O)(=O)c2cccc3cccnc23)c1 (stereo not given) | 34 | 0.9 | 91* | 0.7 | 0.1
Oc1[nH]c2ccccc2c1C=NCC1CCCO1 (stereo not given) | -3 | 1 | -11 | 1 | 1.1
CCOC(=O)c1cc2sccc2n1CC(=O)N1CCCC1 | 44 | 1.1 | 24 | 0.6 | 0.8
CCCCc1nc(NCc2ccccc2)c(C#N)c2c1COC(C)(C)C2 | 2 | 0.8 | 28 | 1 | 0.7
Cc1ccc(C(=O)N2CCN(C)CC2)cc1S(=O)(=O)N1CCCCC1 | 10 | 1 | 7 | 0.9 | 0.9
COC(=O)CSC1=C(C#N)C(c2cccc(OC)c2)CC(=O)N1 (stereo not given) | 71* | 1 | 75* | 0.3 | 0.2
Nn1c(SCC(=O)Nc2ccc3c(c2)OCO3)nnc1C1CCCCC1 | 14 | 0.7 | 40 | 0.9 | 0.6
CC(C)CC(=O)Nc1cccc(-c2nc3ccccc3o2)c1 | 29 | 0.9 | 74* | 0.7 | 0.3
CC(CC1C(C#N)=C(N)SC(N)=C1C#N)c1ccccc1 (stereo not given) | 92* | 1.4 | 98* | 0.1 | 0
CC(NS(=O)(=O)c1ccc(F)cc1)C(=O)NCc1ccncc1 (stereo not given) | 94* | 0.9 | 65* | 0.1 | 0.4
COc1ccc(C)cc1NC(=O)COC(=O)c1c(C)noc1C | 31 | 0.8 | 27 | 0.7 | 0.7
O=C(c1ccc(Br)cc1)N(C1=NCCCCS1)c1ccccc1 | 14 | 1 | -6 | 0.9 | 1.1
Cc1ccc(S(=O)(=O)CC(=O)c2ccccc2)cc1 | 37 | 1.1 | -187 | 0.6 | 2.9*
CCOC(=O)c1cccnc1SC(CC)C(=O)NCc1ccco1 (stereo not given) | 68* | 1.3 | 70* | 0.3 | 0.3
COCC(=O)NC(c1ccccc1)c1ccccc1 | -1 | 0.9 | -4 | 1 | 1
C=CCn1c(-c2ccccc2)c[nH]c1=S | 70* | 1.1 | 23 | 0.3 | 0.8
